# Laboratory results from PubChem BioAssay.
# Active and inactive are the calls of the source.
# Experiments:
# [1] = binders of probe aFSTL3 on microarray, primary screen, stem cell growth factor project, biochemical, small-molecule microarray, fluorescence 635/667 (AID 1064); settings: higher = more signal;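 further: measures binding of the biotinylated anti-FSTL3 antibody to printed compounds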
# [2] = binders from COS7 lysate, DM2A8 probe, primary screen, torsin A project, cell lysate, small-molecule microarray, fluorescence 635/667 (AID 1065); settings: higher = more signal, COS7 lysate expressing mutant human TOR1A
# [3] = binders of probe aFGF2 on microarray, primary screen, stem cell growth factor project, biochemical, small-molecule microarray, fluorescence 635/667 (AID 1067); settings: higher = more signal;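 further: measures binding of biotinylated aFGF2 protein to printed compounds on slides; z-score merges feature fluorescence and signal-to-noise across triplicate slides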
# [4] = binders of probe aFGF10 on microarray, primary screen, stem cell growth factor project, biochemical, small-molecule microarray, fluorescence 635/667 (AID 1071); settings: higher = more signal;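 further: score merges 667 nm spot intensity and signal to noise from triplicate slides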
# [5] = target: Neurogenic locus notch homolog protein 2 (Homo sapiens) (UniProt Q04721); assay: Notch2 binders on small-molecule microarrays, primary screen, biochemical, small-molecule microarray, 635 nm fluorescence, stem cell growth factors (AID 1073); settings: Notch2 binding, higher = more signal
# [6] = target: Pro-neuregulin-1, membrane-bound isoform (Homo sapiens) (UniProt Q02297); assay: NRG1 binders on small-molecule microarrays, primary screen, psychiatric disease protein project, biochemical, small-molecule microarray, fluorescence 635/667 (AID 1075); settings: NRG1 binding, 635 nm fluorescence, higher = more signal;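 further: score combines 667 nm spot fluorescence with signal to noise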
# [7] = test system: Neuregulin-1 EGF-like domain; assay: binders of neuregulin-1 EGF-like domain, primary screen, biochemical, small-molecule microarray, 635 nm fluorescence (AID 1081); settings: small-molecule microarray binding, higher = more signal;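 further: binding of the protein to compounds printed on small-molecule microarray slides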
# [8] = FRG1 promoter luciferase signal modulators, primary screen, FRG1 inhibition for FSHD, cell-based, C2C12 myotubes, firefly/Renilla luciferase, luminescence (AID 1084); settings: higher = more signal, called active from +8 up or from −8 down
# [9] = binders of probe aFST on microarray, primary screen, stem cell growth factor project, biochemical, small-molecule microarray, fluorescence 635/667 (AID 1086); settings: higher = more signal;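 further: score merges 667 nm fluorescence with signal-to-noise of each printed compound spot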
# [10] = binders of probe aHhip on microarray, primary screen, stem cell growth factor project, biochemical, small-molecule microarray, fluorescence 635/667 (AID 1087); settings: higher = more signal;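 further: score merges spot fluorescence at 667nm with spot signal to noise ratio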
# [11] = test system: PRMT1 (protein arginine N-methyltransferase 1); assay: PRMT1 binders on small-molecule microarrays, primary screen, biochemical, small-molecule microarray, 635 nm fluorescence (AID 1088); settings: small-molecule microarray binding, higher = more signal;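 further: binding of Prmt1 protein to compounds spotted on small-molecule microarray slides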
# [12] = yeast growth modulation, basal conditions, primary screen, YJM789 clinical isolate, OD600, 24 h (AID 1089);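 further: growth of clinical yeast isolate S. cerevisiae YJM 789 seeded 1000 cells per well; test concentration not given here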; settings: S. cerevisiae YJM789 growth, higher = more signal, called active from +8 up or from −8 down
# [13] = fission yeast growth modulation, primary screen, strain 972, OD600, 24 h, no modulator (AID 1090);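 further: basal condition with compound alone and no growth modifier present; test concentration not given here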; settings: S. pombe 972 growth, higher = more signal, called active from +8 up or from −8 down
# [14] = S. cerevisiae growth modulation with rapamycin, primary screen, strain BY4716, OD600, 96 h (AID 1091); settings: higher = more signal, called active from +8 up or from −8 down; further: test concentration not given here
# [15] = target: Torsin-1A-interacting protein 2 (Homo sapiens) (UniProt Q8NFQ8); assay: LULL1 binders on small-molecule microarray, primary screen, cell lysate, human LULL1 lysate, 635/667 nm fluorescence (AID 1092); settings: hLULL1 lysate binding, 635 nm fluorescence, higher = more signal;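 further: probe is lysate of COS7 cells overexpressing human LULL1; score merges per-feature 667 nm fluorescence with signal-to-noise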
# [16] = E. coli growth modulation, two-sided OD650, primary screen, E. coli filamentation project, strain DRC41, 24 h (AID 1093); settings: OD650, 24 h, higher = more signal, called active from +8 up or from −8 down;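 further: MC1000 strain lacking acrAB efflux and sulA so SOS filamentation is blocked; test concentration not given here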
# [17] = small-molecule microarray binders of probe aLefty2, primary screen, biochemical, biotinylated probe, 635/667 nm fluorescence (AID 1094); settings: higher = more signal;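 further: score merges spot fluorescence near 667 nm with spot signal-to-noise ratio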
# [18] = test system: Noggin (protein binding on small-molecule microarray); assay: Noggin binders on small-molecule microarray, primary screen, biochemical, 635/667 nm fluorescence (AID 1095); settings: 635 nm fluorescence, higher = more signal;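 further: score merges 667 nm feature fluorescence with signal to noise over triplicate slides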
# [19] = target: Neurogenic locus notch homolog protein 3 (Homo sapiens) (UniProt Q9UM47); assay: NOTCH3 binders on small-molecule microarray, primary screen, biochemical, 635/667 nm fluorescence (AID 1096); settings: NOTCH3 binding, 635 nm fluorescence, higher = more signal
# [20] = small-molecule microarray binders of probe aEGFR, primary screen, biochemical, biotinylated probe, 635/667 nm fluorescence (AID 1097); settings: higher = more signal;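 further: probe is a biotinylated anti-EGFR antibody binding compounds printed on slides; score combines fluorescence near 667 nm and signal to noise of each spot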
# Sequence of Neurogenic locus notch homolog protein 2 (Homo sapiens) (Q04721 whole entry, looked up, canonical isoform): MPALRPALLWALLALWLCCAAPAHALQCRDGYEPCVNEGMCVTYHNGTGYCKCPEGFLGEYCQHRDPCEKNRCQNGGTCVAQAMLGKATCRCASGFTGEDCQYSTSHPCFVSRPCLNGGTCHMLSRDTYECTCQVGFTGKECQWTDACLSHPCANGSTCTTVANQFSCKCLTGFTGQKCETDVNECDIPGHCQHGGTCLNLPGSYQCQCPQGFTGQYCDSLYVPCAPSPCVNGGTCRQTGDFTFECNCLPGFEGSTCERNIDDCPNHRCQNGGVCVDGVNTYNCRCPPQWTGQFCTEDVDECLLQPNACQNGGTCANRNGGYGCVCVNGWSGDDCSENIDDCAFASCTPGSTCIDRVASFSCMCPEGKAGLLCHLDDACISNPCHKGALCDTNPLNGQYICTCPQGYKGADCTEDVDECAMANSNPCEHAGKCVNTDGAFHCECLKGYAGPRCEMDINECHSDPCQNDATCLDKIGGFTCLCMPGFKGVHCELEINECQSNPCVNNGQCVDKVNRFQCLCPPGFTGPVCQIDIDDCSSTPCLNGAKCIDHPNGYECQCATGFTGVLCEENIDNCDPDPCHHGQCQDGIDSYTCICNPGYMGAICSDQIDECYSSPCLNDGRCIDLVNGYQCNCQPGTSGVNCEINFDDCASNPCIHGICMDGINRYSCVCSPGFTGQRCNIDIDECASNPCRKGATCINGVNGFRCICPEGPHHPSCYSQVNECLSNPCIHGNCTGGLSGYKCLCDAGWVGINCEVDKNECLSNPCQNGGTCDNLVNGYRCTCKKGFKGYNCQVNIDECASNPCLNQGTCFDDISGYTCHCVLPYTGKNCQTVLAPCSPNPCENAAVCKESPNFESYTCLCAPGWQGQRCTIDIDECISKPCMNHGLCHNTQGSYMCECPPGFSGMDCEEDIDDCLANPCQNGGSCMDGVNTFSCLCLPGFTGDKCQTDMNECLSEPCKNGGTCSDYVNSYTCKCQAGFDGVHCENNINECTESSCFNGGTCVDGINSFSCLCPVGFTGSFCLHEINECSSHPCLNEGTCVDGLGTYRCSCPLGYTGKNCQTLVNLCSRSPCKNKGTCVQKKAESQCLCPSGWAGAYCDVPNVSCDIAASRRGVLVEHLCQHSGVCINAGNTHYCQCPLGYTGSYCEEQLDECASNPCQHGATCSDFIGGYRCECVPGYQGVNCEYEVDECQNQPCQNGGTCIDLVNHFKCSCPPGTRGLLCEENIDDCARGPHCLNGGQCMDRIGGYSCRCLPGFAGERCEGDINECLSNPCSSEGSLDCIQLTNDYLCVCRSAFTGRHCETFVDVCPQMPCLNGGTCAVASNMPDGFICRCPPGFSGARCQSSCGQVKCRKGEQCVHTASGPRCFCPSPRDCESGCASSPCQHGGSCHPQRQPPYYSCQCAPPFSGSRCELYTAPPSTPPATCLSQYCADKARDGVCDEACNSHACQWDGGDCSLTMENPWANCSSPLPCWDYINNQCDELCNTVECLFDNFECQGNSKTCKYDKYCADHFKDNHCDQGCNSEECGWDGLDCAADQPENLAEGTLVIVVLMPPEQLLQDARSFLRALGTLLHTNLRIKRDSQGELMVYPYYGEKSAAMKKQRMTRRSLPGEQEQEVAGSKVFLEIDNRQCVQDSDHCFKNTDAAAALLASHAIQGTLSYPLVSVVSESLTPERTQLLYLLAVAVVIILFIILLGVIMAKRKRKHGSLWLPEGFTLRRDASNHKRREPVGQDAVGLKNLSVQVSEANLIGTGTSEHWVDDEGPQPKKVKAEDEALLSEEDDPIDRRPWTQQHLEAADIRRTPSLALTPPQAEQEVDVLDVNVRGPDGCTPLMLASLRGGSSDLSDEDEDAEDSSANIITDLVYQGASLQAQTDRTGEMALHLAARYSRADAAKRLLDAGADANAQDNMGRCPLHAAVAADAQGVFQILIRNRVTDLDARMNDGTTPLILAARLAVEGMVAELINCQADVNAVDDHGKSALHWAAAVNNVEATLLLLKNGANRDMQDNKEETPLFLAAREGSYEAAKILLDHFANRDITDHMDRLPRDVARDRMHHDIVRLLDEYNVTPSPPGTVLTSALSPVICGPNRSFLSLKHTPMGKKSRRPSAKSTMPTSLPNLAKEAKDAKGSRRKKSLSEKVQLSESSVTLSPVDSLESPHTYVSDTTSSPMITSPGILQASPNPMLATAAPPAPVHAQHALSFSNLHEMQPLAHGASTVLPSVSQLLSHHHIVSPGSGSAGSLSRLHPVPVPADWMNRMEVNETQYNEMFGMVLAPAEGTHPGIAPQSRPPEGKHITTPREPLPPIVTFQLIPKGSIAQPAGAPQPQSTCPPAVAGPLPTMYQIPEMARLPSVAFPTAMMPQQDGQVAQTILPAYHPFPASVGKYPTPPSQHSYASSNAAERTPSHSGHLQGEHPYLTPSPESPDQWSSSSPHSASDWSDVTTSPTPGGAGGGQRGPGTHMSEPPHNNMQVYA
# Sequence of Torsin-1A-interacting protein 2 (Homo sapiens) (Q8NFQ8 whole entry, looked up): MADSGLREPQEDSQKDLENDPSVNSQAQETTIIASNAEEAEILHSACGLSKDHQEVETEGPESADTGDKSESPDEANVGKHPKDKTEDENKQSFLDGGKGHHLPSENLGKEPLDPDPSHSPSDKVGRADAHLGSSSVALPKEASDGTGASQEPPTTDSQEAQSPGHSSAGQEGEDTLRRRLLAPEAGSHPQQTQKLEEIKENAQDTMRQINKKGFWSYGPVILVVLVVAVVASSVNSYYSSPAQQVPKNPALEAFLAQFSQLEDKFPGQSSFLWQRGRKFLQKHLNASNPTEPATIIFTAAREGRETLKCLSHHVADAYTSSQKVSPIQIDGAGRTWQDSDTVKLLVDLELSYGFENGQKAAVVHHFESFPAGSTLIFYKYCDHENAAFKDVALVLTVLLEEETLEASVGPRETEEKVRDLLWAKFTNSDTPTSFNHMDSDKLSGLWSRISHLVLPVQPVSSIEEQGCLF
# Sequence of Pro-neuregulin-1, membrane-bound isoform (Homo sapiens) (Q02297 whole entry, looked up, the tested form may be a part, canonical isoform): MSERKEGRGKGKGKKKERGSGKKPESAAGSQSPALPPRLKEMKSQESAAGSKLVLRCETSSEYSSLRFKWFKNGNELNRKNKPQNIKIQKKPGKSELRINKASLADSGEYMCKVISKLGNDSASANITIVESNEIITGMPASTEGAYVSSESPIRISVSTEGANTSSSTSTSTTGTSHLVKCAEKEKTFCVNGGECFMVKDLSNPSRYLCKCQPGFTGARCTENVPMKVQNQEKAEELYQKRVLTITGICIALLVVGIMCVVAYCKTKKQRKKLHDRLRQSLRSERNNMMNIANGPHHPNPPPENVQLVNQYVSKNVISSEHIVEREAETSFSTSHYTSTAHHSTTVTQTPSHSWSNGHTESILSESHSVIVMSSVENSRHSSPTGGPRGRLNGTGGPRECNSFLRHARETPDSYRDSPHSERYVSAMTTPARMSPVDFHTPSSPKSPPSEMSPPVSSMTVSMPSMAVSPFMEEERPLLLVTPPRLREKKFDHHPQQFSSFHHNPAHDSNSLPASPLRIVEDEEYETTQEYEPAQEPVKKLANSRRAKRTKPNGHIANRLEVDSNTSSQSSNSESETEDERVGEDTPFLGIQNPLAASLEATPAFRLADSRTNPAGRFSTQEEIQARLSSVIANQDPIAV
Compound,composite z-score [1],composite z-score [2],composite z-score [3],composite z-score [4],composite z-score [5],composite z-score [6],composite z-score [7],z-score [8],composite z-score [9],composite z-score [10],composite z-score [11],z-score [12],z-score [13],z-score [14],composite z-score [15],z-score [16],composite z-score [17],composite z-score [18],composite z-score [19],composite z-score [20]
O=C1[C@@H]2[C@@H](CC(COc3ccccc3)=C3[C@@H](CCc4ccccc4)OB(O)C[C@@H]32)C(=O)N1Cc1ccccc1,-0.559,0.242,-0.0737,0.265,0.697,0.81,-0.113,0.0109 (inactive),0.531,-0.289,-0.0537,-0.402 (inactive),-1.04 (inactive),0.297 (inactive),0.828,-0.874 (inactive),-0.274,0.204,0.359,-0.116
COc1cc2c(cc1OC)CN(C(=O)[C@@H]1[C@H]3C(=O)O[C@H](c4ccccc4)[C@H](c4ccccc4)N3[C@H](c3ccc(O)cc3)[C@@]13C(=O)Nc1ccc(C#CCCO)cc13)CC2,-0.281,0.0865,-0.0962,0.658,0.711,1.39,1.17,-0.101 (inactive),0.628,-0.201,1.34,1.09 (inactive),0.673 (inactive),1.81 (inactive),2.5,-0.385 (inactive),-0.0809,0.32,0.667,-0.0424
CC(=O)n1cc(C(O)C2C=CC3C(=O)N(c4ccccc4)C(=O)C3N2Nc2ccc(C(C)C)cc2)c2ccccc21 (stereo not given),0.657,0.249,0.125,0.899,1.55,1.95,1.15,-0.833 (inactive),1.07,-0.0645,1.22,-0.314 (inactive),0.713 (inactive),0.0496 (inactive),3.27,-0.811 (inactive),0.353,-0.706,1.04,0.0786
[N-]=[N+]=Nc1ccccc1[C@@H]1OC(c2ccc(OCCCO)cc2)=N[C@]1(Cc1ccccc1)C(=O)NCc1ccccc1,0.97,1.72,0.0653,0.371,1.59,1.6,1.2,-1.2 (inactive),1.21,0.0614,1.47,-1.79 (inactive),-0.27 (inactive),3.07 (inactive),3.43,-0.0484 (inactive),0.298,0.849,1.11,0.454
CC(C)c1ccc(NN2C(C(O)Cc3ccccc3)C=CC3C(=O)N(c4ccccc4)C(=O)C32)cc1 (stereo not given),0.0399,-0.0235,0.0116,0.408,1.5,1.76,0.593,0.0899 (inactive),1.36,-0.0645,1.48,-0.619 (inactive),-0.699 (inactive),0.844 (inactive),3.51,-1.36 (inactive),0.388,0.294,1.07,0.205
CCOC(=O)C[C@H]1[C@H](OC(=O)c2ccc(-c3ccccc3)cc2)[C@@H](NC(=O)CC(C)C)c2cc(OCCCO)ccc2N1C(=O)c1ccccc1,-0.308,-0.288,-0.0236,0.311,0.623,-0.037,0.648,-0.165 (inactive),0.547,-0.217,0.468,0.72 (inactive),1.4 (inactive),1.38 (inactive),1.49,-0.513 (inactive),-0.107,0.49,0.952,0.048
COCCOC(=O)N1C(=O)[C@@]2(c3cc(C#CCCO)ccc31)[C@H](c1ccccc1OCCO)N1[C@H](c3ccccc3)[C@H](c3ccccc3)OC(=O)[C@H]1[C@@H]2C(=O)N1CCCCCCC1,2.91,0.821,0.452,0.413,1.14,1.72,1.32,-3.3 (inactive),2.59,2.43,1.54,1.76 (inactive),0.11 (inactive),2.88 (inactive),3.57,1.06 (inactive),1.39,1.86,1.05,0.837
CCOC(=O)C1=CCN(S(=O)(=O)c2ccc(C)cc2)C1c1ccccc1 (stereo not given),-0.0137,0.229,-0.0232,0.535,1.5,1.44,1.2,-0.158 (inactive),0.439,0.113,1.03,-1.76 (inactive),-0.849 (inactive),0.318 (inactive),2.93,-0.4 (inactive),0.38,0.216,0.821,0.227
C=C(CCCC)C(=O)CC[C@H](OC(C)=O)c1ccc(OCCO)cc1,-0.222,-0.0212,-0.214,-0.253,-0.989,-0.189,-0.67,0.38 (inactive),-0.358,3.01,-0.0507,-1.62 (inactive),-6.78 (inactive),-2.54 (inactive),-0.835,2.19 (inactive),-0.269,-0.469,-0.829,-0.16
CC(C)[C@H]1NC(=O)[C@@]23C(=O)N[C@@H](Cc4ccccc4)C2[C@H](C)[C@@]2(C)O[C@H]2C3/C=C/CCC/C=C/CNC(=O)[C@H](Cc2ccccc2)NC1=O (stereo not given in full),-0.245,0.719,-0.147,-0.0587,0.046,1.57,1.22,0.966 (inactive),-0.419,-0.319,0.776,0.249 (inactive),-1.4 (inactive),-0.622 (inactive),2.47,0.139 (inactive),-0.232,1.22,0.419,-0.161
